# Experimental data reported in ChEMBL document CHEMBL3988442, “University of Dundee, Small-Polar-MMV Screening Library” (2021).
# Target: T1, Aspartate--tRNA(Asp/Asn) ligase (Mycobacterium tuberculosis (strain ATCC 25618 / H37Rv)) (UniProt P9WFW3); further: in the data most compounds retested in dose-response had high values
# T1 sequence (whole entry): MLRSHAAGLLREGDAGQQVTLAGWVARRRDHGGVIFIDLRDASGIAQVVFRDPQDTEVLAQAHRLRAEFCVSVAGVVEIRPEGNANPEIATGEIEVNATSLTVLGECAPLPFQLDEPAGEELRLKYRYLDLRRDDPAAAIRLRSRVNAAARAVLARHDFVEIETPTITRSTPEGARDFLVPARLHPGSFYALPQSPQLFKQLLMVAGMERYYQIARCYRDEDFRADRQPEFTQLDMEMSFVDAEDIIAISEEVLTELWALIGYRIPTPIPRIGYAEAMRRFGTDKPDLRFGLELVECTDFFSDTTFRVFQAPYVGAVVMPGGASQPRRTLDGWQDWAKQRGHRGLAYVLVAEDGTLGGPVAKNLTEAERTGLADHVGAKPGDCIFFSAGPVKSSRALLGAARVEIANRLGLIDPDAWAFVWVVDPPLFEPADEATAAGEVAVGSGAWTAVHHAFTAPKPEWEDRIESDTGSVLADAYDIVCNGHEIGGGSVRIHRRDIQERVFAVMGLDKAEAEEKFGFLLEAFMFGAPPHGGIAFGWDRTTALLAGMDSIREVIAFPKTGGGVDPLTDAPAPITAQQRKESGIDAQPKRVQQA
# Experiment: Assay for Asp RNA synthetase-1 from Mycobacterium tuberculosis
# Format: functional
# Set-up: scale not given: direction of the effect not stated beside the values
# Conditions: 30 µM
row,SMILES,Percent Effect
1,CC(CN1CCCC1)C(=O)N1CCC(c2nccn2CC2CC2)CC1 (stereo not given),-0.479%
2,Cc1cc(=O)n(CC(=O)NCC2CCCO2)c(-c2cccc(Cl)c2)n1 (stereo not given),8.05%
3,CS(=O)(=O)NCc1nnc2n1CCN(Cc1cccs1)C2,-4.17%
4,CCC(NC(=O)C1CCN(S(=O)(=O)N(C)C)CC1)c1ccc(C)c(C)c1 (stereo not given),4.22%
5,CCC(C)(C)NC(=O)C1CC(=O)N(CC2CC2)C1 (stereo not given),5.42%
6,CN(Cc1ccc(Cl)s1)C1CCCN(c2cccnn2)C1 (stereo not given),2.31%
7,Cn1cc(N2CCC(NC(=O)c3c(F)cccc3F)C2=O)cn1 (stereo not given),0.409%
8,CCc1nnc(CNCC2CCN(CC(O)c3ccccc3)CC2)o1 (stereo not given),-2.95%
9,Cn1cc(CCNC(=O)CCc2ccc3c(c2)OCO3)cn1,1.25%
10,CC(C(=O)N1CCN(c2cnccn2)CC1)n1cncn1 (stereo not given),2.72%
11,CCn1ccnc1CN1CCOC(CNc2cccnn2)C1 (stereo not given),-0.152%
12,Cc1cccc(CN2CCc3ncnc(C)c3CC2)n1,-0.616%
13,Cc1nccn1-c1cccc(C2CCCN2S(=O)(=O)N(C)C)n1 (stereo not given),1.37%
14,COc1cccc(COCC(=O)N2CCCC(n3ccnc3)C2)c1 (stereo not given),-3.41%
15,O=C(Nc1nccs1)N1CCCC(N2CCNC2=O)C1 (stereo not given),0.977%
16,COc1cccc(COCC(=O)N2CCCC(n3ccnc3C)C2)c1 (stereo not given),-4.19%
17,CN(C)CCO[C@@H]1CC[C@H]2[C@H]1OCCN2C(=O)CCc1ccccc1,-1.17%
18,CN(Cc1nnc(C2CC2)n1C)C(=O)c1ccnc(OC2CCC2)c1,-0.39%
19,COC(=O)CNC(=O)CSCc1nc(O)c2c(C)c(C)sc2n1,-0.261%
20,CC(C)Cc1noc(CN2CCC(NC(=O)c3cccs3)CC2)n1,1.37%

# Target: Shiga toxin 2 (Escherichia coli O157:H7) (UniProt P09385+P09386)
# Experiment: E. coli 0.157:H7 Shiga Toxin SOP - stx2 screening assay
# Format: functional
# Set-up: scale not given: direction of the effect not stated beside the values
# Conditions: 30 µM
row,SMILES,Percent Effect
1,Cc1ccc2c(c1)c(CNC(=O)C1CC(=O)N(C3CCCC3)C1)nn2C (stereo not given),-18%
2,O=C1COC2(CCN(Cc3cccs3)CC2)CN1c1ccccc1,-22%
3,CC(C)CC(CNC(=O)NCc1cc[nH]n1)N1CCOCC1 (stereo not given),-30.7%
4,CCCOCC(=O)NS(=O)(=O)c1ccc2c(c1)OCCCO2,17.6%
5,c1cncc(-c2nccc(CN3CCCC3)n2)c1,-20.7%
6,CC(=O)c1sc(Nc2ccc(Cl)cn2)nc1C,-4.07%
7,c1nc2n(n1)CC(NCc1nc(-c3ccsc3)no1)CC2 (stereo not given),10.5%
8,Cn1ncc2c(NCCC34CCCN3CCC4)nc(C3CCCC3)nc21,-7.47%
9,CC(=O)NCC1CCN(C(=O)c2csc(-c3ccc(C)cc3C)n2)CC1,14%
10,CS(=O)(=O)c1ccc(CNC2CCCN(c3cccnn3)C2)cc1 (stereo not given),4.3%
11,CC(C)(C)c1nnc(CN2CCOC(Cn3cncn3)C2)o1 (stereo not given),8.96%
12,CCOC1CCN(C(=O)c2cnn(-c3ccccc3Cl)c2)CC1,28.9%
13,Cc1nc(CN2CCn3cc(CNC(=O)C4CCC4)nc3C2)cs1,-50.1%
14,Cc1nc(CN(C)C2CCCN(c3cccnn3)C2)no1 (stereo not given),-10.7%
15,O=C(NCC1CC1)[C@H]1C[C@H]2OCC[C@H]2N(Cc2ccsc2)C1,13.4%
16,Cn1cnc2c1C(COCC1CCOCC1)CN(C(=O)c1ccoc1)C2 (stereo not given),-11.7%
17,CCN(CCn1cccn1)Cc1nc(-c2ccccc2F)oc1C,-3.06%
18,COc1ccccc1CN1CC[C@]2(C[C@H](OC)CO2)C1,-21.1%
19,O=C(c1ccc(-n2cccn2)nc1)N1CCCN(c2cccnn2)CC1,3.17%
20,COc1ccccc1NC(=O)CSC1CCc2ccccc2NC1=O (stereo not given),-1%

row,SMILES,Percent Effect
1,CC(CN1CCCC1)C(=O)N1CCC(c2nccn2CC2CC2)CC1 (stereo not given),-15.6%
2,Cc1cc(=O)n(CC(=O)NCC2CCCO2)c(-c2cccc(Cl)c2)n1 (stereo not given),-13.2%
3,CS(=O)(=O)NCc1nnc2n1CCN(Cc1cccs1)C2,3.79%
4,CCC(NC(=O)C1CCN(S(=O)(=O)N(C)C)CC1)c1ccc(C)c(C)c1 (stereo not given),-32.8%
5,CCC(C)(C)NC(=O)C1CC(=O)N(CC2CC2)C1 (stereo not given),28.9%
6,CN(Cc1ccc(Cl)s1)C1CCCN(c2cccnn2)C1 (stereo not given),-15%
7,Cn1cc(N2CCC(NC(=O)c3c(F)cccc3F)C2=O)cn1 (stereo not given),-11.8%
8,CCc1nnc(CNCC2CCN(CC(O)c3ccccc3)CC2)o1 (stereo not given),-40.8%
9,Cn1cc(CCNC(=O)CCc2ccc3c(c2)OCO3)cn1,21.4%
10,CC(C(=O)N1CCN(c2cnccn2)CC1)n1cncn1 (stereo not given),2.13%
11,CCn1ccnc1CN1CCOC(CNc2cccnn2)C1 (stereo not given),-18.9%
12,Cc1cccc(CN2CCc3ncnc(C)c3CC2)n1,-16.2%
13,Cc1nccn1-c1cccc(C2CCCN2S(=O)(=O)N(C)C)n1 (stereo not given),-8.96%
14,COc1cccc(COCC(=O)N2CCCC(n3ccnc3)C2)c1 (stereo not given),23.8%
15,O=C(Nc1nccs1)N1CCCC(N2CCNC2=O)C1 (stereo not given),-10.1%
16,COc1cccc(COCC(=O)N2CCCC(n3ccnc3C)C2)c1 (stereo not given),-2.47%
17,CN(C)CCO[C@@H]1CC[C@H]2[C@H]1OCCN2C(=O)CCc1ccccc1,-27.7%
18,CN(Cc1nnc(C2CC2)n1C)C(=O)c1ccnc(OC2CCC2)c1,3.48%
19,COC(=O)CNC(=O)CSCc1nc(O)c2c(C)c(C)sc2n1,-18.2%
20,CC(C)Cc1noc(CN2CCC(NC(=O)c3cccs3)CC2)n1,-32.8%
